Results filed as inconclusive are left out. Entries that show only a call come without a potency. Active and inactive are the calls of the source. Calls come from the whole dose curve; as a rule, active = well fitted curve in the direction sought with a large enough effect in the repeat runs; inconclusive = weak or mixed curves; inactive = no such curve, though single readings can be large; an effect the other way counts as inactive or inconclusive.
These compounds were tested against Cytochrome P450 2D6 (Homo sapiens) (UniProt P10635) (assay: Cytochrome P450 family 2 subfamily D member 6 (CYP2D6) small molecule antagonists: luciferase biochemical (cell-free) qHTS assay (AID 1645840)). Details: P450-Glo CYP2D6 enzyme, luciferin luminescence, 1 h; series mostly up to 57.4 µM.
Cytochrome P450 2D6 (Homo sapiens), sequence (P10635 whole entry, looked up): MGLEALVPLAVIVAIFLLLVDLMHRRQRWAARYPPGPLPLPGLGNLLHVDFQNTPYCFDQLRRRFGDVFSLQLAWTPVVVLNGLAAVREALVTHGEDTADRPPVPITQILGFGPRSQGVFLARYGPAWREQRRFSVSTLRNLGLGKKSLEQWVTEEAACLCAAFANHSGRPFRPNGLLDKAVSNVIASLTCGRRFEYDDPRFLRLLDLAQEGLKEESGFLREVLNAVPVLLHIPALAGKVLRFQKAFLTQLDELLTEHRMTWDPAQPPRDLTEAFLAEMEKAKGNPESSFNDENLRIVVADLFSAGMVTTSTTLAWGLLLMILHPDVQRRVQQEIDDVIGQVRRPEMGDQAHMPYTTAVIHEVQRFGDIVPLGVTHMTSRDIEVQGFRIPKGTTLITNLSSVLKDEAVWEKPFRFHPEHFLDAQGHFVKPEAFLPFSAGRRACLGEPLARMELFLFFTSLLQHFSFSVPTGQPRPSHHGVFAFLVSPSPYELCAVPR
Summary of the method: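 P450-Glo CYP2D6 system: proluciferin substrate converted by enzyme to luciferin, read by luminescence proportional to activity. Enzyme-substrate mix with compound 10 min at room temperature, then NADPH regeneration 1 h before detection reagent.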
With `CC(=O)Nc1ccc(OCCOCCOc2ccc(NC(C)=O)cc2)cc1` the Potency was “inactive”. In the case of `COc1ccc(-c2cc(=O)c3c(O)cc(O[C@@H]4O[C@H](CO[C@@H]5O[C@@H](C)[C@H](O)[C@@H](O)[C@H]5O)[C@@H](O)[C@H](O)[C@H]4O)cc3o2)cc1O`, the Potency is reported as “inactive”. With `CC[N+](C)(CC)CCOC(=O)C1c2ccccc2Oc2ccccc21` the Potency was 4.36 µM (active). With `COc1ccc(C(=O)NCc2ccc(OCCN(C)C)cc2)cc1OC` the Potency was “inactive”. In the case of `CC(=O)[C@@]1(O)CC[C@H]2[C@@H]3C[C@H](C)C4=CC(=O)C=C[C@]4(C)[C@@]3(F)[C@@H](O)C[C@@]21C`, the Potency is reported as “inactive”. In the case of `CC1CCc2cc(F)cc3c(=O)c(C(=O)O)cn1c23` (configuration not stated), the Potency is reported as “inactive”. For `CCOC(=O)[C@H](CCc1ccccc1)N[C@@H](C)C(=O)N1CCC[C@H]1C(=O)O`, the Potency was “inactive”. For `CCOc1ccc(C(=O)OCCN(CC)CC)cc1`, the Potency was 2.72 µM (active). With `COCC(=O)Nc1c(I)c(C(=O)NCC(O)CO)c(I)c(C(=O)N(C)CC(O)CO)c1I` (configuration not stated) the Potency was “inactive”. For `CN1CCCN=C1COC(=O)C(O)(c1ccccc1)C1CCCCC1` (configuration not stated), the Potency was 1.23 µM (active). For `O=C(NCCCN1CCOCC1)c1ccc(Cl)cc1`, the Potency was 2.72 µM (active). With `Cc1c(I)c(=O)n(-c2ccccc2)n1C` the Potency was “inactive”. In the case of `C[N+](C)(C)CC(O)CC(=O)[O-]` (configuration not stated), the Potency is reported as “inactive”. With `COc1ccc(Cc2cnc(N)nc2N)cc1OC` the Potency was “inactive”. `CC(=O)Nc1ccccc1` was tested, and the Potency was “inactive”. For `Cc1cccc(Nc2ccccc2C(=O)O)c1C`, the Potency was “inactive”. `COc1ccccc1Oc1c(NS(=O)(=O)c2ccc(C(C)(C)C)cc2)nc(-c2ncccn2)nc1OCCO` was tested, and the Potency was “inactive”. With `Cc1ncc(CO)c(CN)c1O` the Potency was “inactive”. In the case of `Cc1c(C)c2c(c(C)c1OC(=O)c1cccnc1)CC[C@@](C)(CCC[C@H](C)CCC[C@H](C)CCCC(C)C)O2`, the Potency is reported as “inactive”. With `CCCCCCCCCCOc1cc2c(=O)c(C(=O)OCC)c[nH]c2cc1OCC` the activity change, negative = inhibition was 3.17% [at 4.83 µM] (inactive). In the case of `CCN(CC)CCOC(=O)C(c1ccccc1)c1ccccc1`, the Potency is reported as 1.95 µM (active). With `CNCc1ccccc1` the Potency was 11 µM (active). `CCOC(=O)[C@H](CCc1ccccc1)N[C@@H](C)C(=O)N1Cc2cc(OC)c(OC)cc2C[C@H]1C(=O)O` was tested, and the Potency was “inactive”. In the case of `O=C(O)CCC(=O)O`, the Potency is reported as “inactive”. In the case of `COC(=O)c1ccc(O)cc1`, the Potency is reported as “inactive”. For `C[C@@H]1CCC[C@H](C)N1`, the Potency was “inactive”. In the case of `CC(N)CCCC(C)(C)O` (configuration not stated), the Potency is reported as “inactive”. In the case of `Cc1ccc(S(=O)(=O)NC(=O)NC2CCCCC2)cc1`, the Potency is reported as “inactive”.

These compounds were tested against Cytochrome P450 2C9 (Homo sapiens) (UniProt P11712) (assay: Cytochrome P450 family 2 subfamily C member 9 (CYP2C9) small molecule antagonists: luciferase biochemical (cell-free) qHTS assay (AID 1645842)). Details: P450-Glo CYP2C9 enzyme assay, luciferin luminescence; series mostly up to 57.4 µM.
Cytochrome P450 2C9 (Homo sapiens), sequence (P11712 whole entry, looked up): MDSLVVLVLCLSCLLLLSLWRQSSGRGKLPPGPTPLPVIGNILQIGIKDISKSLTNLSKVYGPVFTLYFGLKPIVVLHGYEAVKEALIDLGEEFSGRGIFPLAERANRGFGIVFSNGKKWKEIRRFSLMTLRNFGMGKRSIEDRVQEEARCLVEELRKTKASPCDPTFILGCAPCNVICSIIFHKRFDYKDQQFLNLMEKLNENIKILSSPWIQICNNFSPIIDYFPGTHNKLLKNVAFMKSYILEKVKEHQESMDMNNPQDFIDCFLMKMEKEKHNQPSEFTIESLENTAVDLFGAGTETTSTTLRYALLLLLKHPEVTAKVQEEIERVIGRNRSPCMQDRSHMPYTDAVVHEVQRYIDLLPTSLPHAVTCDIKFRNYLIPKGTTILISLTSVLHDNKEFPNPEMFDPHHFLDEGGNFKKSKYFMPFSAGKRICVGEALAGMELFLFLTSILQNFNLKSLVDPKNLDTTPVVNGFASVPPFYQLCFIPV
Summary of the method: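 P450-Glo CYP2C9 system: proluciferin substrate with enzyme in mix containing 0.4% BSA, 10 min at room temperature, then NADPH regeneration solution added and incubated 1 h at 37C. Detection reagent stopped reaction; luminescence read after 20 min as RLU.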
`CC(=O)Nc1ccc(OCCOCCOc2ccc(NC(C)=O)cc2)cc1` was tested, and the Potency was 3.47 µM (active). `COc1ccc(-c2cc(=O)c3c(O)cc(O[C@@H]4O[C@H](CO[C@@H]5O[C@@H](C)[C@H](O)[C@@H](O)[C@H]5O)[C@@H](O)[C@H](O)[C@H]4O)cc3o2)cc1O` was tested, and the Potency was “inactive”. For `CC[N+](C)(CC)CCOC(=O)C1c2ccccc2Oc2ccccc21`, the Potency was “inactive”. `COc1ccc(C(=O)NCc2ccc(OCCN(C)C)cc2)cc1OC` was tested, and the Potency was “inactive”. For `CC(=O)[C@@]1(O)CC[C@H]2[C@@H]3C[C@H](C)C4=CC(=O)C=C[C@]4(C)[C@@]3(F)[C@@H](O)C[C@@]21C`, the Potency was 4.36 µM (active). With `CC1CCc2cc(F)cc3c(=O)c(C(=O)O)cn1c23` (configuration not stated) the Potency was “inactive”. For `CCOC(=O)[C@H](CCc1ccccc1)N[C@@H](C)C(=O)N1CCC[C@H]1C(=O)O`, the Potency was “inactive”. With `CCOc1ccc(C(=O)OCCN(CC)CC)cc1` the Potency was “inactive”. With `COCC(=O)Nc1c(I)c(C(=O)NCC(O)CO)c(I)c(C(=O)N(C)CC(O)CO)c1I` (configuration not stated) the Potency was “inactive”. In the case of `CCCNC(C)C(=O)Nc1c(C)csc1C(=O)OC` (configuration not stated), the Potency is reported as “inactive”. With `CN1CCCN=C1COC(=O)C(O)(c1ccccc1)C1CCCCC1` (configuration not stated) the Potency was “inactive”. In the case of `O=C(NCCCN1CCOCC1)c1ccc(Cl)cc1`, the Potency is reported as “inactive”. With `NS(=O)(=O)c1cc(C2(O)NC(=O)c3ccccc32)ccc1Cl` (configuration not stated) the Potency was “inactive”. For `Cc1c(I)c(=O)n(-c2ccccc2)n1C`, the Potency was “inactive”. For `C[N+](C)(C)CC(O)CC(=O)[O-]` (configuration not stated), the Potency was “inactive”. In the case of `Cc1c(Cn2ccnc2)c2ccccc2n1CCC(=O)O`, the Potency is reported as 1.95 µM (active). With `COc1ccc(Cc2cnc(N)nc2N)cc1OC` the Potency was “inactive”. For `CC(=O)Nc1ccccc1`, the Potency was “inactive”. For `Cc1ncc(CO)c(CN)c1O`, the Potency was “inactive”. With `Cc1c(C)c2c(c(C)c1OC(=O)c1cccnc1)CC[C@@](C)(CCC[C@H](C)CCC[C@H](C)CCCC(C)C)O2` the Potency was “inactive”. With `CCCCCCCCCCOc1cc2c(=O)c(C(=O)OCC)c[nH]c2cc1OCC` the activity change, negative = inhibition was 5.88% [at 4.83 µM] (inactive). `CNCc1ccccc1` was tested, and the Potency was “inactive”. With `CCOC(=O)[C@H](CCc1ccccc1)N[C@@H](C)C(=O)N1Cc2cc(OC)c(OC)cc2C[C@H]1C(=O)O` the Potency was 12.3 µM (active). With `O=C(O)CCC(=O)O` the Potency was “inactive”. `COC(=O)c1ccc(O)cc1` was tested, and the Potency was “inactive”. `C[C@@H]1CCC[C@H](C)N1` was tested, and the Potency was “inactive”. With `O=C(O)Cn1c(C(=O)Nc2nc(-c3ccccc3Cl)cs2)cc2ccccc21` the Potency was “inactive”. `C/C(=C(\CCO)SS/C(CCO)=C(\C)N(C=O)Cc1cnc(C)nc1N)N(C=O)Cc1cnc(C)nc1N` was tested, and the Potency was “inactive”. In the case of `CC(N)CCCC(C)(C)O` (configuration not stated), the Potency is reported as “inactive”.

— PubChem BioAssay (NCATS)
Note: nearly all actives have a fitted effect of over 55% in size.
Potency is the fitted concentration of half-maximal effect.
